Screening data (PubChem)
TDP1 inh – TDP1 (human) enzyme inhibition | hit rate 0.28% among 350,000 | Q9NUW8 | recombinant TDP1, AlphaScreen DNA substrate cleavage | AID 485290 | Potency, µM (doses to about 130 µM), hits mostly inhibitors; note: nearly all actives have a fitted effect of over 40% in size
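Recombinant human Tdp1 (E. coli-expressed, 1 nM final) preincubated with compounds 15 min at room temperature, then 5'-biotin/3'-phosphotyrosine-FITC DNA substrate (15 nM final) added for 5 min. AlphaScreen beads (10 ug/ml final) added 10 min; cleavage lowers signal.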
TDP1 cell CPT – growth inhibition of DT40 Tdp1-/-;hTDP1 cells with camptothecin (screen for TDP1 inhibitors). chicken DT40 Tdp1-/-;hTDP1 cells + 20 nM CPT, ATP luminescence, 48 h. hit rate 12% among 420,000. Potency, µM (top dose mostly 46.2 µM), most hits filed as inhibitors; note: nearly all actives have a fitted effect of over 55% in size
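Chicken DT40 Tdp1-/- cells complemented with human TDP1, 400 cells/well, exposed to compounds plus 20 nM camptothecin for at least 48 h at 37 C; viability read as ATP content by CellTiter-Glo luminescence.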
Six1-Eya2 blk – blocks human Six1 binding to Eya2; Q15475+O00167; hit rate 0.56% among 360,000; AID 651725; AlphaScreen GST-Six1/His-Eya2 binding, biochemical; active compounds read low; activity change, % (no concentration beside the values); in the data active = activity change below about -65%; inconclusive = mostly about -30% to -63%
Target sequence (O00167 whole entry, looked up): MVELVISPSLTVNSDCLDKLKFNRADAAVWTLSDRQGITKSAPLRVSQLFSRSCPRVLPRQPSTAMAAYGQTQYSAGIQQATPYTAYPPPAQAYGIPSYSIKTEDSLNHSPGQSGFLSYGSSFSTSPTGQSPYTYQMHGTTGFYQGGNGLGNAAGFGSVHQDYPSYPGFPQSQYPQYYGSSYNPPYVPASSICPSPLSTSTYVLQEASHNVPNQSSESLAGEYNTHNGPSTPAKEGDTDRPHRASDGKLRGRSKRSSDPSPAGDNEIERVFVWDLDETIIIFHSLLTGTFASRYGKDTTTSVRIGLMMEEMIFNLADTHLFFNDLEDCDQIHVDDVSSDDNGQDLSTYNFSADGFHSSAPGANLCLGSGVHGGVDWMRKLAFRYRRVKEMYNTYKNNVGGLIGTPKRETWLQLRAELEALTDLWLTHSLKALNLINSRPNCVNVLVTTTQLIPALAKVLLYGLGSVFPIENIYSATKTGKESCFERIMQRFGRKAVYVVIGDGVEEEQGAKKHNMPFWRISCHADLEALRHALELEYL
Target sequence (Q15475 whole entry, looked up): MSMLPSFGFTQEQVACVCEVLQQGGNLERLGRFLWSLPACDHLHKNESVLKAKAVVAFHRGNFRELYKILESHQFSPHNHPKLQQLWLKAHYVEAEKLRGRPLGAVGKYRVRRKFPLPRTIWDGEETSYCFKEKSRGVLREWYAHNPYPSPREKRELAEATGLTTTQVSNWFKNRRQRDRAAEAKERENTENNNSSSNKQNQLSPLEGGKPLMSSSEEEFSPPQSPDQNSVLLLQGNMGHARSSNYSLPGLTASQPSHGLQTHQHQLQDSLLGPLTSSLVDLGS
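Homogeneous AlphaScreen proximity assay pairing GST-Six1 with His-tagged Eya2 (added as 5X mix: 250 nM and 500 nM) in 50 mM Tris pH 8.0, 300 mM NaCl, 1 mM TCEP. Glutathione donor and nickel acceptor beads; 1 h, 37 °C, dark.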
IL-1B inflam inh – inhibitors of inflammasome signaling (IL-1 beta secretion). hit rate 4.7% among 360,000. THP-1 LPS/ATP IL-1B secretion, AlphaLISA, 16 h; active compounds read low. activity change, % at 57.5 µM; in the data active = activity change below about -50%; inconclusive = mostly about -30% to -49%
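Secreted IL-1B measured by AlphaLISA bead assay after 16 h compound exposure of THP-1 cells; compounds (final up to 57.5 uM) added 1 h before LPS (250 ng/mL) and ATP (1.25 mM) stimulation; lower signal means less secretion.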
CtBP-E1A inh – blocks the CtBP interaction with E1A. AlphaScreen GST-E1A/His-CtBP binding, 1536-well; active compounds read low. activity change, % (concentration not given with the values). hit rate 0.49% among 340,000; in the data active = activity change below about -65%; inconclusive = mostly about -30% to -63%
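Homogeneous bead-based format: GST-tagged E1A captured on glutathione donor beads, His-tagged CtBP on nickel acceptor beads; compounds precede bead addition by 2 h at 37 °C.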
DT40 TDP1 no CPT – qHTS for Inhibitors of human tyrosyl-DNA phosphodiesterase 1 (TDP1): qHTS in cells in absence of CPT; DT40 Tdp1-/- hTDP1 cells, no CPT, ATP luminescence, 48 h; Potency, µM (top dose mostly 46.2 µM), usual class: inhibitors; hit rate 15% among 420,000; AID 686978, 2013; note: nearly all actives have a fitted effect of over 55% in size
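A cellular qHTS used chicken DT40 cells lacking endogenous Tdp1 but carrying stably transfected human TDP1. Compounds were applied without camptothecin, and cell growth kinetics were judged by ATP-dependent luminescence after ≥48 hr.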
A number is an active result; n = inactive; u = inconclusive; x = no result given. Compounds with a hit are over-represented: about 18% of the library has one in this group of screens. Unless noted, calls come from the whole dose curve; as a rule, active = well fitted curve in the direction sought with a large enough effect; inconclusive = small, poorly fitted or top-dose-only effect, or another doubt; inactive = no such curve, though single readings can be large; an effect the other way counts as inactive or inconclusive.

SMILES	TDP1 inh	TDP1 cell CPT	Six1-Eya2 blk	IL-1B inflam inh	CtBP-E1A inh	DT40 TDP1 no CPT
C[C@H](CO)N1C[C@H](C)[C@@H](CN(C)Cc2ccc3c(c2)OCCN3C)OCc2cnnn2CCCC1=O	x	u	n	n	n	n
Cc1ccc(NC(=O)N2CCC(NC(=O)c3cccc(F)c3)CC2)cc1	n	n	n	n	n	n
O=C1C2(c3ccccc3)CN(CCO)CC1(c1ccccc1)CN(CCO)C2	n	n	n	n	n	n
Clc1cccc(NCc2nnc(SCc3ccc(Cl)cc3Cl)o2)c1	n	n	n	n	n	u
Cc1cccc(NC(=O)NCCN2C(=O)C3C4C=CC(C4)C3C2=O)c1 (stereo not drawn)	n	n	n	n	n	n
CCCCCn1c2c(c(=N)c3ccccc31)CCC2	n	1.84µM	n	u	n	1.46µM
Cc1ccc2c(CN(C)Cc3cccc(Cl)c3)cc(=O)oc2c1C	x	u	n	n	n	29.1µM
O=C(Nc1ccccc1N1CCN(C(=O)c2ccccc2)CC1)c1ccc(Br)o1	n	u	n	n	n	21µM
CCc1ccc(NC(=O)C2CCN(S(=O)(=O)c3ccc4c(c3)NC(=O)CO4)CC2)cc1	n	u	n	u	n	u
COc1ccc(/C=C\C(=O)NC2CC(=O)N(c3ccccc3)C2)cc1OC (stereo not drawn)	n	n	x	x	x	n
CN(C)CCNC(=O)c1ccc(-n2c(-c3ccccc3)cc3c2CCCC3)cc1	n	u	x	x	x	16µM
COc1ccc(C2C(C#N)=C(C)NC3=C2C(=O)c2ccccc23)cc1 (stereo not drawn)	n	u	n	n	n	25.9µM
COC(=O)c1ccc(Cn2ccc(=O)[nH]c2=O)cc1	x	n	n	n	n	n
Cn1c(/C=C/c2ccc(Cl)cc2Cl)c([N+](=O)[O-])c(=O)n(C)c1=O	x	8.2µM	n	n	n	5.2µM
CCOc1ccccc1NC(=O)Cn1c(=O)n(Cc2ccco2)c(=O)c2ccc(C(=O)NC3CCCC3)cc21	n	u	x	x	x	23µM
COc1ccc(C(=O)COC(=O)c2ccc(-n3cnnn3)cc2)c(OC)c1	n	n	n	n	n	n
CCOC(=O)C(=CNc1nc(-c2ccc3ccccc3c2)cs1)C(=O)OCC	x	u	n	n	n	u
O=[N+]([O-])c1ccc(/C=C/c2ccnc3ccccc23)cc1	x	11µM	x	x	x	16µM
O=S(=O)(O)CC(S)CS (stereo not drawn)	x	8.4µM	x	x	x	4.7µM
CC1(C(=O)Nc2cccc3cccnc23)CCN1Cc1cccc2c1OCO2 (stereo not drawn)	x	u	n	n	n	15µM
O=C(NCc1ccc2c(c1)OCO2)C1CC(c2ccc(Cl)cc2)=NO1 (stereo not drawn)	n	n	n	n	n	n
Cc1onc(-c2ccccc2)c1C(=O)OCC(=O)Nc1cccc(Cl)c1	n	u	n	n	n	u
Fc1ccc(OCCCCCn2ccnc2)cc1	n	n	n	n	n	u
O=C(Cn1nnc(-c2ccc(CN3CCOCC3)cc2)n1)N1CCCc2ccccc21	n	u	n	n	n	u
Cc1nc(NC(=O)c2ccco2)sc1-c1csc(Nc2ccc(Cl)cc2Cl)n1	n	23.1µM	n	n	n	14.6µM
SMILES	TDP1 inh	TDP1 cell CPT	Six1-Eya2 blk	IL-1B inflam inh	CtBP-E1A inh	DT40 TDP1 no CPT
CCOC(=O)c1cc(CC)sc1NC(=O)COC(=O)c1ccccn1	n	n	n	n	n	n
CC(=O)Nc1cnc(-c2ccccc2C(F)(F)F)cn1	x	n	n	n	n	n
CCCCN(C(=O)c1cccc(S(=O)(=O)N2CCOCC2)c1)c1c(N)n(CCC)c(=O)[nH]c1=O	n	n	n	n	x	n
Cc1nn2c(-c3ccco3)nnc2c2ccccc12	n	u	n	n	n	20.6µM
Cc1cc(C)n(CCc2nc(-c3ccc(C)o3)cs2)n1	n	u	n	n	n	16.4µM
COCCn1nnnc1C(c1ccc2ncccc2c1)N1CCN(c2ccccc2F)CC1 (stereo not drawn)	n	n	n	n	n	n
CCC(=O)N/N=C(\C)CC(=O)Nc1cccc([N+](=O)[O-])c1	n	n	n	n	n	n
N#CC1=C2SCN(Cc3ccccc3)CN2C(=O)CC1c1ccccc1F (stereo not drawn)	n	n	n	n	n	n
COc1cc(-c2csc(NC3CCCCC3)n2)cc(OC)c1OC	n	u	n	-80	n	u
CC1(C)Cc2c(cnn2-c2ccccc2)C(=O)/C1=N\NC(=O)c1ccccc1	n	n	n	n	n	u
CCCCOCC(O)Cn1c(C)nc2ccccc21 (stereo not drawn)	n	n	n	n	n	u
O=C1CCCC/C1=C/Nc1ccc(C(=O)O)cc1	n	n	n	n	n	n
CC(=O)Nc1ccc(NS(=O)(=O)c2ccc(OC(C)C(=O)N3CCOCC3)cc2)cc1 (stereo not drawn)	x	n	n	n	n	n
OC(CN1CCCCC1)CN1CCCCC1	n	n	n	u	n	n
Cc1ccc(-n2nnnc2SC(C)C(=O)NCC(=O)Nc2ccc(F)c(F)c2F)c(C)c1 (stereo not drawn)	n	18µM	n	u	n	15µM
COc1cc(/C=N/NC(=O)c2cncc(Br)c2)cc([N+](=O)[O-])c1O	n	u	-91	n	-96	u
CCCc1[nH][nH]c(=O)c1C(c1ccc(Cl)cc1)C(C#N)C#N (stereo not drawn)	n	n	n	-82.5	n	n
CCOC(=O)c1cccc(NC(=O)CN2C(=O)C3C4C=CC(C4)C3C2=O)c1 (stereo not drawn)	n	n	n	-94.9	n	n
CC(=O)c1c(C)[nH]c(C(=O)N2CCN(c3ccc(F)cc3)CC2)c1C	n	14µM	n	n	n	u
O=C1[C@@H]2Cc3c([nH]c4ccccc34)C(c3cccc(Br)c3)N2C(=O)CN1C1CCN(Cc2ccccc2)CC1 (stereo partly drawn)	x	u	n	-64.1	n	20.6µM
O=C(NCCCN1CCOCC1)NC12CC3CC(CC(C3)C1)C2	n	n	n	n	n	n
CC(C)C[C@H]1CN([C@@H](CC(C)C)CN2CCCC2CN2C(=S)NC[C@@H]2Cc2ccccc2)C(=S)N1CC1CCCCC1 (stereo partly drawn)	x	16µM	n	n	n	u
O=[N+]([O-])c1ccccc1OC/C(=N\O)c1ccccc1	x	u	n	n	n	u
COc1ccc(CN(CCC(c2ccco2)C(C)C)C(C)=O)cc1OC (stereo not drawn)	n	u	n	n	x	u
CCCCNc1ncnc2c1cnn2Cc1ccc(Cl)cc1	x	9.2µM	n	n	n	6.51µM
CCCNC(=S)N1CCN(c2nc(-c3ccc(C)cc3)cs2)CC1	x	u	n	n	n	u
CCOC(=O)c1c(NC(=O)CSc2ncnc3ccccc23)sc(C(C)=O)c1C	n	8.2µM	n	n	n	9.2µM
